Reference: PubChem BioAssay (EPA / NIEHS)
Activity calls are given as the source filed them. How the source made its calls: active means hit-call score of the fitted dose curve at least 0.9, where 1 is the maximum; inactive means score below 0.9.

How the values were obtained:
[1] = ATG_CRE_CIS: Attagene CIS-FACTORIAL HepG2 Assay for human cAMP Responsive Element (CRE) binding protein 3 (AID 2282926); conditions: HepG2 CRE cis-reporter, Attagene multiplexed mRNA; actives raise or lower the signal
Method in brief: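 Human liver HepG2, transient MRTU transfection, 24 h compound exposure. Total RNA → oligo(dT) RT → PCR → 6-FAM primer extension → HpaI cut → CE. Activity called both directions vs DMSO.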

[2] = target: CCAAT/enhancer-binding protein beta (Homo sapiens) (UniProt P17676); assay: ATG_C_EBP_CIS: Attagene CIS-FACTORIAL HepG2 Assay for human CCAAT/Enhancer Binding Protein (C/EBP) beta (AID 2282927); conditions: HepG2 Attagene cis-factorial transcription factor reporter; actives raise or lower the signal
CCAAT/enhancer-binding protein beta (Homo sapiens), sequence (P17676 whole entry, looked up, the tested form may be a part): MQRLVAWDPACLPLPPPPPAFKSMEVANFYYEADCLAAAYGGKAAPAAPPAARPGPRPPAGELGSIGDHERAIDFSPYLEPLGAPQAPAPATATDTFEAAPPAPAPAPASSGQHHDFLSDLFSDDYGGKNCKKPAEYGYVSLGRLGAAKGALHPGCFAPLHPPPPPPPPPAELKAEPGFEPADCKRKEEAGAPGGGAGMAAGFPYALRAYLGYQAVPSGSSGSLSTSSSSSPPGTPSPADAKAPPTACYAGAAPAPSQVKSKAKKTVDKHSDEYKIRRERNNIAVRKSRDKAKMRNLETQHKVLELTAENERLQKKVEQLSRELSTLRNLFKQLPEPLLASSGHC
Method in brief: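 Chemical-treated HepG2 cells (24 h) bearing cis-regulated reporter constructs were processed for total RNA, then reverse transcription, PCR amplification, fluorescent primer extension and fragment analysis; gain- and loss-of-signal were fitted against DMSO.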

[3] = ATG_CMV_CIS: Attagene CIS-FACTORIAL HepG2 Assay for human CMV (Internal Marker) (AID 2282928); conditions: HepG2 CMV promoter reporter, transcription factor profiling; actives raise or lower the signal;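 further: endpoint acts as a background internal control marker rather than a target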
Method in brief: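 CMV internal-marker background readout in transiently transfected HepG2 cells bearing cis-regulated reporter units. Reporter mRNA is measured 24 h after dosing by RT-PCR and capillary electrophoresis, with bidirectional fitting against DMSO.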

[4] = ATG_DR4_LXR_CIS: Attagene CIS-FACTORIAL HepG2 Assay for human Liver X Receptor (LXR), DR4 submotif (AID 2282929); conditions: HepG2 Attagene DR4 cis-reporter, mRNA transcription; actives raise or lower the signal
Method in brief: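 Total RNA from 24 h-treated, MRTU-transfected HepG2 cells underwent reverse transcription, PCR, fluorescent primer extension and restriction digestion before capillary electrophoresis. Both increases and decreases in reporter signal were fitted against DMSO.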

[5] = target: Aryl hydrocarbon receptor (Homo sapiens) (UniProt P35869); assay: ATG_Ahr_CIS: Attagene CIS-FACTORIAL HepG2 Assay for human Aryl Hydrocarbon Receptor (Ahr) (AID 2282930); conditions: HepG2 AhR cis-factorial reporter transcription; actives raise or lower the signal
Aryl hydrocarbon receptor (Homo sapiens), sequence (P35869 whole entry, looked up): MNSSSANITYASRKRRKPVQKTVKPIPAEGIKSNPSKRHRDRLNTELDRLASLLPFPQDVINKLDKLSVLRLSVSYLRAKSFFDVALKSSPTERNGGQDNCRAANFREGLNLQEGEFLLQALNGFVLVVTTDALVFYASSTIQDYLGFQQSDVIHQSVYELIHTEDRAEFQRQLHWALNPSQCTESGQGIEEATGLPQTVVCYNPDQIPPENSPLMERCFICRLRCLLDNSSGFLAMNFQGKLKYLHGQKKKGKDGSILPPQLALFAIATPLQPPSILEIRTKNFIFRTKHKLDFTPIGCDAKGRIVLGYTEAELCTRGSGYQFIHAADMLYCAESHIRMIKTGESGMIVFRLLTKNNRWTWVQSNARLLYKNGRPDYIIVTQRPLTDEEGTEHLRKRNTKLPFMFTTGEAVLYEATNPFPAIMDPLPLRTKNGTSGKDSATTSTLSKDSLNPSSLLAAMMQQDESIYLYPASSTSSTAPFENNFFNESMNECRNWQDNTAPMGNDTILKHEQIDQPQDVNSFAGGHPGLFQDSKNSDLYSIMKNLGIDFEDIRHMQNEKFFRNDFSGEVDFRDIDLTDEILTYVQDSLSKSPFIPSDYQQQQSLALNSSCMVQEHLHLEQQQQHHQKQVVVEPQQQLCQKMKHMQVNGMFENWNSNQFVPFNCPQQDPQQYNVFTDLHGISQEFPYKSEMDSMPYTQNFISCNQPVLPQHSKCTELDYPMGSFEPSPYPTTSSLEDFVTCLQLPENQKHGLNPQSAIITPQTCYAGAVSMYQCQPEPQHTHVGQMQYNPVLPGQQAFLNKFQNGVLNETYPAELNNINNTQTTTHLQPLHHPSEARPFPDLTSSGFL
Method in brief: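 Following 24 h of chemical dosing, transfected HepG2 liver cells with cis-driven reporter units were lysed for RNA; reporter mRNA was quantified via RT-PCR and capillary electrophoresis, and responses fitted bidirectionally from DMSO.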

[6] = ATG_AP_1_CIS: Attagene CIS-FACTORIAL HepG2 Assay for human Activator Protein 1 (AP-1) (AID 2282931); conditions: HepG2 Attagene cis-factorial AP-1 reporter mRNA; actives raise or lower the signal
Method in brief: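 HepG2, transient cis-reporter transfection; 24 h; readout RT-PCR/CE fluorescence; DMSO baseline, gain and loss fitted.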

[7] = ATG_AP_2_CIS: Attagene CIS-FACTORIAL HepG2 Assay for human Activator Protein 2 (AP-2) (AID 2282932); conditions: HepG2 AP-2 cis-reporter, Attagene transcription factor profiling; actives raise or lower the signal
Method in brief: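 HepG2 cells were transiently transfected with multiple cis-promoter reporter transcription units and dosed for 24 h. Reporter mRNA was measured by RT-PCR with capillary electrophoresis fluorescence; bidirectional fits relative to DMSO baseline.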

[8] = ATG_BRE_CIS: Attagene CIS-FACTORIAL HepG2 Assay for human Bone Morphogenetic Protein (BMP) Response Element (BRE) (AID 2282933); conditions: HepG2 BMP response element reporter, Attagene transcription factor profiling; actives raise or lower the signal
Method in brief: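 Multiplexed cis-reporter assay, HepG2, 24 h exposure. mRNA from reporter units quantified via RT-PCR/CE; DMSO baseline; bidirectional curve fit.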

[9] = target: Retinoic acid receptor alpha (Homo sapiens) (UniProt P10276); assay: ATG_DR5_RAR_CIS: Attagene CIS-FACTORIAL HepG2 Assay for human Retinoic Acid Receptor Alpha (RARE), DR5 submotif (AID 2282934); conditions: HepG2 Attagene cis-factorial RARE DR5 reporter, mRNA; actives raise or lower the signal
Retinoic acid receptor alpha (Homo sapiens), sequence (P10276 whole entry, looked up): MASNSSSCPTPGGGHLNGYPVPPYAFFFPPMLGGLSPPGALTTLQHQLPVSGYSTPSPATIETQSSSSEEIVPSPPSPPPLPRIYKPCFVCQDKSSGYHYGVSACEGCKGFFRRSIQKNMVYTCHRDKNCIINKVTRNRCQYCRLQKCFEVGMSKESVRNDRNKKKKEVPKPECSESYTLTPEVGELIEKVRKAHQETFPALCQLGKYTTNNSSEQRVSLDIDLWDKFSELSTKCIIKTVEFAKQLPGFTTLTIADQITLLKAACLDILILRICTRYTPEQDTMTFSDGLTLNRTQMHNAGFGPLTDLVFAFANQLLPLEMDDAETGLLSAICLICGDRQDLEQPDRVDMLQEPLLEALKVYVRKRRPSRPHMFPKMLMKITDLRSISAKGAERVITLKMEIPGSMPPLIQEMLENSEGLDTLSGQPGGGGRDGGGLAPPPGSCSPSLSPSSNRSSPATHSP
Method in brief: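 Transfected HepG2 reporter cells are exposed to chemicals for 24 h. Then RNA is extracted and the DR5 element reporter transcript is measured by RT-PCR and capillary electrophoresis, with bidirectional curve fitting relative to DMSO.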

[10] = target: Transcription factor E2F1 (Homo sapiens) (UniProt Q01094); assay: ATG_E2F_CIS: Attagene CIS-FACTORIAL HepG2 Assay for human E2F Transcription Factor 1 (AID 2282935); conditions: HepG2 Attagene cis-reporter, E2F reporter RNA transcripts; actives raise or lower the signal
Transcription factor E2F1 (Homo sapiens), sequence (Q01094 whole entry, looked up): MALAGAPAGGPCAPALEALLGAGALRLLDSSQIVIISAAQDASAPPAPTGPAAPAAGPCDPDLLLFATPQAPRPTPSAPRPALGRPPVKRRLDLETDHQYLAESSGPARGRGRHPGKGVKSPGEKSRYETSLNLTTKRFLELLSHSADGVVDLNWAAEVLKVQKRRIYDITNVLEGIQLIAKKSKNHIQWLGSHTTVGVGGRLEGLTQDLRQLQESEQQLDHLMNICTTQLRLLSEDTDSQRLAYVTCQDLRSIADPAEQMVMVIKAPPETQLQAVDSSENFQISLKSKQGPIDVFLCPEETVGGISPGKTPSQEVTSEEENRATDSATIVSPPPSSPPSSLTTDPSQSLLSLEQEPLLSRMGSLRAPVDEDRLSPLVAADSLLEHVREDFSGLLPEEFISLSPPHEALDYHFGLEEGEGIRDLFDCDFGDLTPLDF
Method in brief: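 HepG2 cells transiently transfected with multiplexed cis-element reporter units, dosed for 24 h. Reporter mRNA measured by RT-PCR, 6-FAM primer-extension labeling, HpaI digestion and capillary electrophoresis; bidirectional fit versus DMSO baseline.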

[11] = ATG_E_Box_CIS: Attagene CIS-FACTORIAL HepG2 Assay for human Enhancer Box (E-box) (AID 2282936); conditions: HepG2 E-box cis-reporter transcription, actives raise or lower the signal
Method in brief: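 HepG2 cells transiently transfected with multiplexed cis-element reporter units sensing endogenous transcription factor activity; 24 h compound exposure. Reporter mRNA measured by RT-PCR, 6-FAM primer extension, HpaI digestion and capillary electrophoresis; bidirectional fit versus DMSO.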

[12] = ATG_M_61_CIS: Attagene CIS-FACTORIAL HepG2 Assay for M61 Transcription Factor (Internal Marker) (AID 2282937); conditions: HepG2 Attagene CIS-FACTORIAL M61 internal marker reporter; actives raise or lower the signal
Method in brief: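 Transfect HepG2 with MRTUs; dose 24 h; isolate RNA; reverse-transcribe with DNase I treatment; PCR-amplify, FAM-label and cut with HpaI for 2 h at 37 C; resolve by CE. Bidirectional fitting against DMSO.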

| Structure (SMILES) | outcome [1] | outcome [2] | outcome [3] | outcome [4] | outcome [5] | outcome [6] | outcome [7] | outcome [8] | outcome [9] | outcome [10] | outcome [11] | outcome [12] | AC50 [3] | AC50 [4] | AC50 [5] | AC50 [6] | AC50 [8] | AC50 [10] |
| --- | --- | --- | --- | --- | --- | --- | --- | --- | --- | --- | --- | --- | --- | --- | --- | --- | --- | --- |
| CN(C)P(=O)(N(C)C)N(C)C | inactive | inactive | inactive | inactive | inactive | inactive | inactive | inactive | inactive | inactive | inactive | inactive |  |  |  |  |  |  |
| CC(=[OH+])/C=C(/C)[O-].CC(=[OH+])/C=C(/C)[O-].CC(=[OH+])/C=C(/C)[O-].[Fe] | inactive | inactive | inactive | inactive | inactive | inactive | inactive | inactive |  | inactive | inactive | inactive |  |  |  |  |  |  |
| O=[N+]([O-])c1ccc(O)c([N+](=O)[O-])c1 | inactive | inactive | inactive | inactive | inactive | inactive | inactive | inactive |  | inactive | inactive | inactive |  |  |  |  |  |  |
| CC(=O)C=C(C)C | inactive | inactive | inactive | inactive | inactive | inactive | inactive | inactive |  | inactive | inactive | inactive |  |  |  |  |  |  |
| CCC(=O)c1ccccc1 | inactive | inactive | inactive | inactive | inactive | inactive | inactive | inactive |  | inactive | inactive | inactive |  |  |  |  |  |  |
| CCOP(=S)(OCC)Oc1nc(Cl)c(Cl)cc1Cl | inactive | inactive |  |  |  |  | inactive |  |  |  | inactive | inactive | 26.1 µM (active) | 27.4 µM (active) | 2.35 µM (active) | 46.2 µM (active) | 65.5 µM (active) | 48.6 µM (active) |
| O=CC=O | inactive | inactive | inactive | inactive | inactive | inactive | inactive | inactive |  | inactive | inactive | inactive |  |  |  |  |  |  |
| O=C/C=C/c1ccccc1 | inactive | inactive | inactive | inactive | inactive | inactive | inactive | inactive |  | inactive | inactive | inactive |  |  |  |  |  |  |
| CCC[CH2][Sn]([Cl])([Cl])[Cl] | inactive | inactive | inactive | inactive | inactive | inactive | inactive | inactive |  | inactive | inactive | inactive |  |  |  |  |  |  |
| Fc1ccc(C2(Cn3cncn3)OC2c2ccccc2Cl)cc1 (stereo not drawn) | inactive | inactive | inactive | inactive |  | inactive | inactive |  |  | inactive | inactive | inactive |  |  | 13.3 µM (active) |  | 69.9 µM (active) |  |
| CCCCCCCCCl | inactive | inactive | inactive | inactive | inactive | inactive | inactive | inactive | inactive | inactive | inactive | inactive |  |  |  |  |  |  |
